# PubChem BioAssay (Tox21)
# Results filed as inconclusive are left out. Activity calls are given as the source filed them. Calls follow the shape of the dose curve; as a rule, active = well fitted curve in the direction sought with a large enough effect in the repeat runs; inconclusive = weak or mixed curves; inactive = no such curve, though single readings can be large; an effect the other way counts as inactive or inconclusive.
# Experiment: Caspase-3/7 induction in CHO-K1 cells by small molecules, qHTS assay (AID 1346980); also: nearly all actives have a fitted effect of over 15% in size
# Settings: CHO-K1 caspase-3/7 induction, Caspase-Glo luminescence, 17 h; series mostly up to 92.4 µM; caspase-3/7 activation: at the top concentration
# Summary of the method: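 Wild-type CHO-K1 cells exposed to compounds for 17hr at 37 C, 5% CO2. Caspase-3/7 activity then measured by Caspase-Glo 3/7 luminescence after 30min at room temperature.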
# % is scaled to controls: 0 for no effect and ±100 for the full control effect; potency is read from the fitted curve at half-maximal effect.
SMILES,Potency,caspase-3/7 activation
Oc1ccc(Cl)c2cccnc12,6.68 µM (active),
CC(C)c1nc(CN(C)C(=O)N[C@H](C(=O)N[C@@H](Cc2ccccc2)C[C@H](O)[C@H](Cc2ccccc2)NC(=O)OCc2cncs2)C(C)C)cs1,,-1.22% [at 42.5 µM] (inactive)
C[C@H]1c2cccc(O)c2C(O)=C2C(=O)[C@]3(O)C(O)=C(C(N)=O)C(=O)[C@@H](N(C)C)[C@@H]3[C@@H](O)[C@@H]21,,-0.846% [at 42.5 µM] (inactive)
C=C(C)CCCC(C)CCO (stereo not given),,0.168% (inactive)
O=C=Nc1ccc(Cl)c(Cl)c1,,1.75% (inactive)
CC(=O)NC1(c2cccc(F)c2)CCN(CC[C@@]2(c3ccc(Cl)c(Cl)c3)CN(c3ccccc3)C(=O)CO2)CC1,48.7 µM (active),
CC(=O)Nc1ccc(C)cc1C,,0.107% (inactive)
CC(CCC(=O)O)C(=O)O (stereo not given),,0.336% (inactive)
Cc1cccc(O)c1N,,0.21% (inactive)
CCOC(=O)[C@H](CCc1ccccc1)N[C@@H](C)C(=O)N(CC(=O)O)C1Cc2ccccc2C1,,0.118% [at 42.5 µM] (inactive)
CC1=C(CC=O)C(C)(C)CCC1,,-1.22% (inactive)
N#CCc1ccc(Cl)cc1Cl,,-0.0699% (inactive)
CC(C)C=O,,-0.629% (inactive)
C=C(C)[C@@H]1CCC2=CCC[C@@H](C)[C@]2(C)C1,,-0.281% (inactive)
C=CCc1ccccc1OCC(O)CNC(C)C (stereo not given),,0.324% [at 42.5 µM] (inactive)
OC(CCN1CCCC1)(c1ccccc1)C1CCCCC1 (stereo not given),,1.2% [at 42.5 µM] (inactive)
CCOC(=O)c1ccc(I)cc1,,6.8% (inactive)
CC(C)=CCC/C(C)=C/CC/C(C)=C/CCC(=O)OC/C=C(\C)CCC=C(C)C,,-0.561% [at 42.5 µM] (inactive)
O=C(OC(=O)c1ccccc1)c1ccccc1,,-0.217% (inactive)

SMILES,Potency,caspase-3/7 activation
C[C@@H](O[C@H]1OCCN(Cc2n[nH]c(=O)[nH]2)[C@H]1c1ccc(F)cc1)c1cc(C(F)(F)F)cc(C(F)(F)F)c1,,7.99% [at 42.5 µM] (inactive)
CCOc1cccc(-n2cc(C(=O)N3CCN(c4cc(C(=O)O)c5ccccc5c4)CC3)nc2-c2ccc(C)cc2)c1,58.3 µM (active),
CCCCCC[C@@H](O)C/C=C\CCCCCCCC(=O)O,,0.631% (inactive)
C/C=C(/C(=C/C)c1ccc(O)cc1)c1ccc(O)cc1,,0.986% [at 42.5 µM] (inactive)
CC(=O)OCCN(CCOC(C)=O)c1ccc(N=Nc2ccc([N+](=O)[O-])cc2C#N)cc1,,-5.06% (inactive)
C=C(C)C(=O)OCCOCCOC(=O)C(=C)C,,-0.314% (inactive)
CCCCOc1ccc(OCCCN2CCOCC2)cc1,,0.112% [at 42.5 µM] (inactive)
CC1CC(OC(=O)C(O)c2ccccc2)CC(C)(C)N1C (stereo not given),,-0.0076% [at 42.5 µM] (inactive)
CS(=O)(=O)c1ccc(-c2cn3ccccc3n2)cc1,,-5.39% [at 42.5 µM] (inactive)
N#CCCN(CCO)CCO,,-0.0147% (inactive)
Cc1cccc(N(C)C(=S)Oc2ccc3c(c2)CCC3)c1,,0.893% [at 42.5 µM] (inactive)
C=C(C)C(=O)OCCCCCCCCCCCCC,,0.154% (inactive)
C[C@]1(Cn2ccnn2)[C@H](C(=O)O)N2C(=O)C[C@H]2S1(=O)=O,,-0.126% [at 42.5 µM] (inactive)
CCOc1ccccc1O[C@H](c1ccccc1)[C@H]1CNCCO1,,0.555% [at 42.5 µM] (inactive)
Cc1ccc(CO)cc1,,0.489% (inactive)
OC[C@H]1O[C@@H](n2cnc3c(=S)nc[nH]c32)[C@H](O)[C@@H]1O,,-1.67% [at 42.5 µM] (inactive)
Nc1nc2ccc([N+](=O)[O-])cc2s1,,-2.95% (inactive)
CC(=O)N/N=C/c1ccc([N+](=O)[O-])o1,,0.709% [at 42.5 µM] (inactive)

# Experiment: Caspase-3/7 induction in HepG2 cells by small molecules, qHTS cell viability counter screen (AID 1346981); also: nearly all actives have a fitted effect of over 30% in size
# Settings: CellTiter-Fluor fluorescence, 17 h; series mostly up to 92.4 µM; activity change, negative = cytotoxicity: at the top concentration
# Summary of the method: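 The parent HepG2 line is plated at 2,000 cells per well and rested 5 hr before compound pinning from DMSO stocks. Following a 16-hr treatment at 37 C, a fluorogenic live-cell substrate (CellTiter-Fluor) reports viability after 1 hr.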
SMILES,Potency,"activity change, negative = cytotoxicity"
CC(C)COCC(CN(Cc1ccccc1)c1ccccc1)N1CCCC1 (stereo not given),29.8 µM (active),
C=CC(=O)OCC1CC2CC1C1CCC(COC(=O)C=C)C21 (stereo not given),,6.08% (inactive)
Oc1ccc(Cl)c2cccnc12,,2.17% [at 42.5 µM] (inactive)
CC(C)c1nc(CN(C)C(=O)N[C@H](C(=O)N[C@@H](Cc2ccccc2)C[C@H](O)[C@H](Cc2ccccc2)NC(=O)OCc2cncs2)C(C)C)cs1,21.1 µM (active),
C[C@H]1c2cccc(O)c2C(O)=C2C(=O)[C@]3(O)C(O)=C(C(N)=O)C(=O)[C@@H](N(C)C)[C@@H]3[C@@H](O)[C@@H]21,,-2.74% [at 42.5 µM] (inactive)
C=C(C)CCCC(C)CCO (stereo not given),,4.58% (inactive)
O=C=Nc1ccc(Cl)c(Cl)c1,,-12.4% (inactive)
CC(=O)NC1(c2cccc(F)c2)CCN(CC[C@@]2(c3ccc(Cl)c(Cl)c3)CN(c3ccccc3)C(=O)CO2)CC1,48.7 µM (active),
CC(=O)Nc1ccc(C)cc1C,,8.52% (inactive)
CC(CCC(=O)O)C(=O)O (stereo not given),,0% (inactive)
Cc1cccc(O)c1N,,-5.66% (inactive)
CCOC(=O)[C@H](CCc1ccccc1)N[C@@H](C)C(=O)N(CC(=O)O)C1Cc2ccccc2C1,,1.24% [at 42.5 µM] (inactive)
CC1=C(CC=O)C(C)(C)CCC1,,1.92% (inactive)
N#CCc1ccc(Cl)cc1Cl,,5.77% (inactive)
CC(C)C=O,,2% (inactive)
C=C(C)[C@@H]1CCC2=CCC[C@@H](C)[C@]2(C)C1,,8.92% (inactive)
C=CCc1ccccc1OCC(O)CNC(C)C (stereo not given),,-5.5% [at 42.5 µM] (inactive)
OC(CCN1CCCC1)(c1ccccc1)C1CCCCC1 (stereo not given),,-1.18% [at 42.5 µM] (inactive)
CCOC(=O)c1ccc(I)cc1,,-0.115% (inactive)

SMILES,Potency,"activity change, negative = cytotoxicity"
CC(C)=CCC/C(C)=C/CC/C(C)=C/CCC(=O)OC/C=C(\C)CCC=C(C)C,,2.58% [at 42.5 µM] (inactive)
O=C(OC(=O)c1ccccc1)c1ccccc1,,1.06% (inactive)
C[C@@H](O[C@H]1OCCN(Cc2n[nH]c(=O)[nH]2)[C@H]1c1ccc(F)cc1)c1cc(C(F)(F)F)cc(C(F)(F)F)c1,29.8 µM (active),
CCOc1cccc(-n2cc(C(=O)N3CCN(c4cc(C(=O)O)c5ccccc5c4)CC3)nc2-c2ccc(C)cc2)c1,,-6.15% (inactive)
CCCCCC[C@@H](O)C/C=C\CCCCCCCC(=O)O,,-1.24% (inactive)
C[C@@H]1CN(CCCn2c3ccccc3c3ccccc32)C[C@H](C)N1,29.8 µM (active),
C=C(C)C(=O)OCCOCCOC(=O)C(=C)C,,5.59% (inactive)
CCCCOc1ccc(OCCCN2CCOCC2)cc1,,0.598% [at 42.5 µM] (inactive)
CC1CC(OC(=O)C(O)c2ccccc2)CC(C)(C)N1C (stereo not given),,-0.526% [at 42.5 µM] (inactive)
CS(=O)(=O)c1ccc(-c2cn3ccccc3n2)cc1,,-0.0842% [at 42.5 µM] (inactive)
N#CCCN(CCO)CCO,,6.43% (inactive)
Cc1cccc(N(C)C(=S)Oc2ccc3c(c2)CCC3)c1,,-1.73% [at 42.5 µM] (inactive)
C=C(C)C(=O)OCCCCCCCCCCCCC,,-1.91% (inactive)
C[C@]1(Cn2ccnn2)[C@H](C(=O)O)N2C(=O)C[C@H]2S1(=O)=O,,3.8% [at 42.5 µM] (inactive)
CCOc1ccccc1O[C@H](c1ccccc1)[C@H]1CNCCO1,,-5.58% [at 42.5 µM] (inactive)
Cc1ccc(CO)cc1,,-5.95% (inactive)
OC[C@H]1O[C@@H](n2cnc3c(=S)nc[nH]c32)[C@H](O)[C@@H]1O,,-9.11% [at 42.5 µM] (inactive)
Nc1nc2ccc([N+](=O)[O-])cc2s1,61.1 µM (active),
CC(=O)N/N=C/c1ccc([N+](=O)[O-])o1,,-0.986% [at 42.5 µM] (inactive)
